Test results: the supplement of paper PMC12819154, “High-throughput peptide-centric local stability assay extends protein–ligand identification to membrane proteins, tissues and bacteria” (Nature Structural & Molecular Biology, 2025)

Compound: Nc1ncnc2c1ncn2[C@@H]1O[C@H](COP(=O)(O)OP(=O)(O)OP(=O)(O)O)[C@@H](O)[C@H]1O [adenosine 5'-triphosphate]
Experiment: log2 fold change of tryptic peptide abundance, ligand vs vehicle (limited proteolysis) (log2 ratio); higher = more trypsin-susceptible (destabilized)
Settings: ligand concentration: 5 mM; sample: E. coli desalted lysate; replicate design: treated before aliquoting
Protocol: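 HT-PELSA: desalted E. coli K-12 BW25113 lysate (with 12 mM MgCl2) incubated with 5 mM ATP (pH 7) or water for 30 min at 25 C, then a 4 min trypsin pulse at 22 C. Peptides were quantified by DIA-MS (4 replicates). Value is the peptide log2 fold change (treated/control); negative = stabilized. Scale: negative = ligand-stabilized region.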
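Also: lysate desalted by size exclusion to strip endogenous ATP, peptide intensities built from DIA-NN precursor signals, and peptides missing any value discarded before comparison.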

Chain of UniProt P08179 (P08179 whole entry): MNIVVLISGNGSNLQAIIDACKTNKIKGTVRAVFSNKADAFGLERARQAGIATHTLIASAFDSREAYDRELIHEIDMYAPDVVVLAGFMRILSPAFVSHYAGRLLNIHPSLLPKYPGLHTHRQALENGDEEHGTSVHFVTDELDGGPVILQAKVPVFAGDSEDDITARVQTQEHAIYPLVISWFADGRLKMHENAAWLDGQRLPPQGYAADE
Chain of UniProt P31142 (P31142 whole entry): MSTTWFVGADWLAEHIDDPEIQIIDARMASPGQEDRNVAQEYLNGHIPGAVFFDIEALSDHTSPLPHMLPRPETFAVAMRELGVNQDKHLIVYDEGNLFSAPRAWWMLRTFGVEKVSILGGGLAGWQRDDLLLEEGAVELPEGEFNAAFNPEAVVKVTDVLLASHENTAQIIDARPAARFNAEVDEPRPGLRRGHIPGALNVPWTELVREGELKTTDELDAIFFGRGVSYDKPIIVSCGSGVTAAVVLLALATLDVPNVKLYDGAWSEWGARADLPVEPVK
Chain of UniProt P07014 (P07014 whole entry): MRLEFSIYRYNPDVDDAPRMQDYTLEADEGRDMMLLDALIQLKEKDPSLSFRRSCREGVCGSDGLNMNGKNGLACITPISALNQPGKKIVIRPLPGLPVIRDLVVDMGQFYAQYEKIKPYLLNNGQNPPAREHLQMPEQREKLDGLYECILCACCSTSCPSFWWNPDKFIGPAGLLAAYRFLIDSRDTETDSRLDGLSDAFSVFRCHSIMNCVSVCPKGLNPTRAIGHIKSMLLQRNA
Chain of UniProt P10908 (P10908 whole entry): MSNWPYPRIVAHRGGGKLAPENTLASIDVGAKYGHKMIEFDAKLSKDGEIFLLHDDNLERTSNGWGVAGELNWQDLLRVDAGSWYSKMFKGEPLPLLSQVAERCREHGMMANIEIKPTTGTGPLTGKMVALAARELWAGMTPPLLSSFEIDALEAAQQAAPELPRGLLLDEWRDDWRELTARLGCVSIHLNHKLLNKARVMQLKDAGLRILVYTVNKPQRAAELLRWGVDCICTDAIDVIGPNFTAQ
Chain of UniProt P77258 (P77258 whole entry): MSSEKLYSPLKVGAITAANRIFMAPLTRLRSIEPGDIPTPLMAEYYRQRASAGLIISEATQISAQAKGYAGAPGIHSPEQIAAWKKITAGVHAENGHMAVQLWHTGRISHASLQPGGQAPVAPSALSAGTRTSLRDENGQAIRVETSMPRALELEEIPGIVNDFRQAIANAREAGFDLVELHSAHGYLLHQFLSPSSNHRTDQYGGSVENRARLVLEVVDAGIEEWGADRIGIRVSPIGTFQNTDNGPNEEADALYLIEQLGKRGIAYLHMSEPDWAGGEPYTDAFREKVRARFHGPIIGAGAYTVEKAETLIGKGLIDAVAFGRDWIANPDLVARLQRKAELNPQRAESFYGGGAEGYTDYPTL
Chain of UniProt P27848 (P27848 whole entry): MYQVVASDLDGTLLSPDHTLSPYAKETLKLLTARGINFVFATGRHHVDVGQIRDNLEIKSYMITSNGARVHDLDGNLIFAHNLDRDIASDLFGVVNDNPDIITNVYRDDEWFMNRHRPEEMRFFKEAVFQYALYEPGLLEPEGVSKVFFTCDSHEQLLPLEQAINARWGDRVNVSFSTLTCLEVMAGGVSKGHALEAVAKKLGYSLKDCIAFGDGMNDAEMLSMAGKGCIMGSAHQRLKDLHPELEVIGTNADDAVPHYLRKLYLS
Chain of UniProt P0AAC4 (P0AAC4 whole entry): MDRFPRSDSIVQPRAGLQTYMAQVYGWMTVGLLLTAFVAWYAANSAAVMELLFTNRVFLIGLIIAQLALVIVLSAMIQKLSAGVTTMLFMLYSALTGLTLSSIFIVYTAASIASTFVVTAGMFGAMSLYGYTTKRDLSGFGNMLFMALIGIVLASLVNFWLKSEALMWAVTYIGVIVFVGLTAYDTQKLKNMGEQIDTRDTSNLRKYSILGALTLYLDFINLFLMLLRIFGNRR
Chain of UniProt Q59385 (Q59385 whole entry): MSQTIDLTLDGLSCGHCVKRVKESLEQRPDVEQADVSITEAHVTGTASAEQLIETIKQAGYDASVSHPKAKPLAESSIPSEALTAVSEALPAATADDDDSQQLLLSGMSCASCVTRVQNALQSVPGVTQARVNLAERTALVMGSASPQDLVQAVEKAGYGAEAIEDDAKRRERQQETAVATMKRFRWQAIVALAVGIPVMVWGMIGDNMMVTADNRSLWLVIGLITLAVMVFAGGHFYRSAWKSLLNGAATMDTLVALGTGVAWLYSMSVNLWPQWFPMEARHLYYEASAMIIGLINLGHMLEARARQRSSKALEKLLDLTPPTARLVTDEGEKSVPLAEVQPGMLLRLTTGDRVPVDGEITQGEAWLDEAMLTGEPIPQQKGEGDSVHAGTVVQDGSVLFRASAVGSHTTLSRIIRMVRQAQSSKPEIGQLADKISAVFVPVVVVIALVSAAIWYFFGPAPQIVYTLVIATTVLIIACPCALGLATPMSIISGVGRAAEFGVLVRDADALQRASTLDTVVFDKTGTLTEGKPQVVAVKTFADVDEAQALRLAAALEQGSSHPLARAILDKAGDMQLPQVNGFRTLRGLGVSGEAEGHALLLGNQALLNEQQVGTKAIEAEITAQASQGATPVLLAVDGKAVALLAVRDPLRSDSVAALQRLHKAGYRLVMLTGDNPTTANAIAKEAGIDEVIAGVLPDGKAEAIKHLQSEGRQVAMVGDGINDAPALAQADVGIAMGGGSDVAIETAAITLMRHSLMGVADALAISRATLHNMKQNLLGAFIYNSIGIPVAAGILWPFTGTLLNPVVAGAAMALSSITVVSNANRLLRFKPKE
Chain of UniProt P23840 (P23840 whole entry): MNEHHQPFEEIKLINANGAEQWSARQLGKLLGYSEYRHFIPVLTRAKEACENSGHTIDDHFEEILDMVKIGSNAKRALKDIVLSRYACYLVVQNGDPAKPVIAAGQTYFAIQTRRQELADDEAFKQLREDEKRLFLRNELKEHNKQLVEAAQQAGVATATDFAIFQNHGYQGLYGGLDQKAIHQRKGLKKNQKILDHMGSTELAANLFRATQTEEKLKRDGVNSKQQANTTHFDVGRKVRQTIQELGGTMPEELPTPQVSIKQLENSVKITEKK
Chain of UniProt P76909 (P76909 whole entry): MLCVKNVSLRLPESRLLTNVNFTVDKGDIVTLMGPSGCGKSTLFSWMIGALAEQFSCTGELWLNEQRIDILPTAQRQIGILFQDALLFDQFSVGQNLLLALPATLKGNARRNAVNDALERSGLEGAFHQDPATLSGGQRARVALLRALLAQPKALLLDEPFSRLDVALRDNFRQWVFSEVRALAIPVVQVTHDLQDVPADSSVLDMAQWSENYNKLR
Chain of UniProt P0ACP7 (P0ACP7 whole entry): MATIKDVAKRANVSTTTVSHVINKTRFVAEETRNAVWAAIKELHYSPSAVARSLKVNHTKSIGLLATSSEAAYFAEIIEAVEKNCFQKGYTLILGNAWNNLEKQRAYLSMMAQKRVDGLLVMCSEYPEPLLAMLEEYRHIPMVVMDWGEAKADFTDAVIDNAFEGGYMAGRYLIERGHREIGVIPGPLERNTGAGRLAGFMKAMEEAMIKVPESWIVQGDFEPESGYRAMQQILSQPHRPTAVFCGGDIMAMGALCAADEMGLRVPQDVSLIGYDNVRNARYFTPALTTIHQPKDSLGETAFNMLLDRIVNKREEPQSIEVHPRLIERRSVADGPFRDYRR
Chain of UniProt P25536 (P25536 whole entry): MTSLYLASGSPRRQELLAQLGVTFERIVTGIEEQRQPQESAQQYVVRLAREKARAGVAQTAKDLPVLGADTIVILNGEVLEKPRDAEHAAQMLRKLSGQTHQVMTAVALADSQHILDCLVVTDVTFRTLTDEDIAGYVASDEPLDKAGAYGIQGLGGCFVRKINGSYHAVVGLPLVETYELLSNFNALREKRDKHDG
Chain of UniProt P06989 (P06989 whole entry): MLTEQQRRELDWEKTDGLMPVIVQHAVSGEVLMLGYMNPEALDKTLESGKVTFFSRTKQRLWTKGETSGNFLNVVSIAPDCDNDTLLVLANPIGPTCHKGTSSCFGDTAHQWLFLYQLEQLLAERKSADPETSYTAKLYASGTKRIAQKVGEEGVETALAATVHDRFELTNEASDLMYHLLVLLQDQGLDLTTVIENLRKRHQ
Chain of UniProt P31665 (P31665 whole entry): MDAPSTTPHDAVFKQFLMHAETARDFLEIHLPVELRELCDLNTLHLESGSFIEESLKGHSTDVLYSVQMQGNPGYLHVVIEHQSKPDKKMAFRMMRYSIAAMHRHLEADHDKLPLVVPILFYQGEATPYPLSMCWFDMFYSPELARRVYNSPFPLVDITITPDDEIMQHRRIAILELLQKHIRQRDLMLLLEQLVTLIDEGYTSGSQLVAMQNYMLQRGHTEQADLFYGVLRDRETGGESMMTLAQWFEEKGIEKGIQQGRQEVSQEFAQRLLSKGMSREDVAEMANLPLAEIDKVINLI
Chain of UniProt P39407 (P39407 whole entry): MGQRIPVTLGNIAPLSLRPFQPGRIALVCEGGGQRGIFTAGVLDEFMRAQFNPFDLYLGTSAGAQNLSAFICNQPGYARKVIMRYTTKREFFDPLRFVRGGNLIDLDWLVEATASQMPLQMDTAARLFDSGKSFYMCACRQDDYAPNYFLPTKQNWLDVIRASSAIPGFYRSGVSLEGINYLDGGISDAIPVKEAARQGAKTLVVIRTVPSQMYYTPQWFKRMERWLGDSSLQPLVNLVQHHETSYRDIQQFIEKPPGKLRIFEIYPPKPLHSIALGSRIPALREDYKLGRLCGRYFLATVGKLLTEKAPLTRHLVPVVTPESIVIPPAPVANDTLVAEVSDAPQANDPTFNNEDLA
Chain of UniProt P76206 (P76206 whole entry): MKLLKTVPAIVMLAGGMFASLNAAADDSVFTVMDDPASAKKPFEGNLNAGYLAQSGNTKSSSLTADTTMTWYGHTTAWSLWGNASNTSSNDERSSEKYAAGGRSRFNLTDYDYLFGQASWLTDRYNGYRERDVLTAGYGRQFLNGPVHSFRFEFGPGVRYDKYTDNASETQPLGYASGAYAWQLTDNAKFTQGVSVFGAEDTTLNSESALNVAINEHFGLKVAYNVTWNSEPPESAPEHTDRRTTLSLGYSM

| Target | log2 fold change |
| --- | --- |
| UniProt P39407 (peptide sequence: EFFDPLR, peptide start residue: 90) | 0.583 |
| UniProt P76909 (peptide sequence: SGLEGAFHQDPATLSGGQR, peptide start residue: 121) | 0.631 |
| UniProt P77258 (peptide sequence: DENGQAIR, peptide start residue: 136) | -0.737 |
| UniProt P10908 (peptide sequence: VDAGSWYSK, peptide start residue: 79) | -0.858 |
| UniProt P76046 (peptide sequence: RLKNELNALVNR, peptide start residue: 3) | 0.559 |
| UniProt P0AAC4 (peptide sequence: SDSIVQPR, peptide start residue: 7) | -0.368 |
| UniProt P06989 (peptide sequence: KSADPETSYTAK, peptide start residue: 126) | -0.912 |
| UniProt P31665 (peptide sequence: QEVSQEFAQR, peptide start residue: 262) | -0.678 |
| UniProt P0ACP7 (peptide sequence: TRFVAEETR, peptide start residue: 25) | 1.38 |
| UniProt P31142 (peptide sequence: GHIPGALNVPWTELVR, peptide start residue: 194) | -0.763 |
| UniProt P75958 (peptide sequence: GVADALK, peptide start residue: 153) | -0.59 |
| UniProt P06987 (peptide sequence: VGDLSTEMIEHFFR, peptide start residue: 290) | -1.32 |
| UniProt P13458 (peptide sequence: NQPDGNLQVPR, peptide start residue: 103) | -0.895 |
| UniProt P37194 (peptide sequence: GNNQPDIQK, peptide start residue: 28) | 0.489 |
| UniProt P39160 (peptide sequence: TWQIAMDGSQKLPQR, peptide start residue: 366) | -0.725 |
| UniProt P07014 (peptide sequence: IVIRPLPGLPVIR, peptide start residue: 89) | 0.248 |

| Target | log2 fold change |
| --- | --- |
| UniProt P0AG14 (peptide sequence: VNNLSEQYK, peptide start residue: 44) | -0.765 |
| UniProt Q59385 (peptide sequence: LVTDEGEK, peptide start residue: 327) | 1.76 |
| UniProt P31475 (peptide sequence: AHLNTLMAEMAALKENFRR, peptide start residue: 132) | 0.66 |
| UniProt P25536 (peptide sequence: IVTGIEEQR, peptide start residue: 27) | -1.03 |
| UniProt P08179 (peptide sequence: MHENAAWLDGQR, peptide start residue: 191) | -0.588 |
| UniProt P75824 (peptide sequence: AGVCGCCK, peptide start residue: 275) | 0.616 |
| UniProt P27848 (peptide sequence: GHALEAVAK, peptide start residue: 192) | 0.631 |
| UniProt P37685 (peptide sequence: MMLEHYQQTK, peptide start residue: 489) | -0.646 |
| UniProt P04693 (peptide sequence: HAIAPLLFGADHPVLKQQR, peptide start residue: 77) | 0.961 |
| UniProt P23840 (peptide sequence: HFIPVLTR, peptide start residue: 38) | 0.387 |
| UniProt P76206 (peptide sequence: FEFGPGVR, peptide start residue: 152) | 1.15 |
| UniProt P04995 (peptide sequence: TDLGDNAAVPVK, peptide start residue: 288) | 0.472 |
| UniProt P15038 (peptide sequence: LHTEDITAR, peptide start residue: 265) | -2.37 |
| UniProt P25519 (peptide sequence: IDRDEENKPNR, peptide start residue: 329) | -1.08 |
| UniProt P38051 (peptide sequence: QAQQLGEWLMADDKNQR, peptide start residue: 267) | -0.448 |
